Among the data in PubChem BioAssay (Tox21) are Potency and outcome values, retold here.

Assay [1] in a line: qHTS assay to identify small molecule agonists of the androgen receptor (AR) signaling pathway in the presence of an antagonist - cell viability counter screen (AID 1259379). Also: nearly all actives have a fitted effect of over 25% in size. Also: potency is read from the fitted curve at half-maximal effect. A digest of the protocol: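 Cytotoxicity counter-screen run in the same wells as the nilutamide-challenged (3.0 µM final) AR agonist assay in MDA-kb2 cells. Compounds tested at 15 concentrations for 16 h, 37 °C without CO2; CellTiter-Fluor fluorescence read.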
In general terms: In qHTS, concentration-response curves come from the screen itself.

Assay [2] is described as follows: qHTS assay to identify small molecule agonists of the estrogen receptor beta (ER-beta) signaling pathway - cell viability counter screen (AID 1259380). Also: nearly all actives have a fitted effect of over 30% in size. Also: potency is read from the fitted curve at half-maximal effect. In short, it runs like this:
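Cell viability counter screen: CellTiter-Glo luminescence (30 min, room temperature) measured in the same wells as the beta-lactamase readout, after 16 hr compound exposure at 37C of ER-beta-bla HEK293T cells in 2% charcoal-stripped FBS medium.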

Assay [3] can be described thus: qHTS assay to identify small molecule antagonists of the estrogen receptor beta (ER-beta) signaling pathway - cell viability counter screen (AID 1259382). Also: nearly all actives have a fitted effect of over 55% in size. Also: potency is read from the fitted curve at half-maximal effect. A digest of the protocol: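 Cytotoxicity was measured in the same wells by CellTiter-Glo luminescence after 30 min at room temperature. Cells were ER-beta-bla HEK293T in charcoal-stripped serum, given compound together with 1 nM E2 and incubated 16 h at 37C.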

Assay [4] addresses Estrogen receptor (Homo sapiens) (UniProt P03372). The assay can be described thus: qHTS assay to identify small molecule agonists of the estrogen receptor alpha (ER-alpha) signaling pathway in the presence of an antagonist (AID 1259383; calls by dose curve; also: top concentration of the series differs between compounds; nearly all actives have a fitted effect of over 15% in size). A digest of the protocol: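 Agonist-mode confirmation run in the presence of 10.0nM (final) ICI-182,780 antagonist. The reporter was ERE-driven luciferase in VM7Luc4E2 cells, grown in charcoal-stripped serum. Cells were exposed to 15-concentration compound series for 22hr, then ONE-Glo luminescence was read.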

Assay [5] in a line: qHTS assay to identify small molecule agonists or antagonists of the thyroid stimulating hormone receptor (TSHR) signaling pathway - wild type cell line counter screen (AID 1259384; calls by dose curve; also: potency is read from the fitted curve at half-maximal effect). In short, it runs like this:
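Counter screen in untransfected Hek293: compounds (15-point titration, triplicate) plus phosphodiesterase inhibitor Ro20-1724 added after 18 h plating; 30 min RT. Intracellular cAMP via competitive d2/cryptate immunoassay, 1 h incubation.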

Assay [6] has as its target Thyrotropin receptor (Homo sapiens) (UniProt P16473). Briefly: qHTS assay to identify small molecule antagonists of the thyroid stimulating hormone receptor (TSHR) signaling pathway (AID 1259385; calls by dose curve; also: nearly all actives have a fitted effect of over 20% in size; also: potency is read from the fitted curve at half-maximal effect). In short, it runs like this: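 Antagonist mode: compound-treated TSHR-expressing HEK293 cells were stimulated with 1.5 ng/mL TSH (final) in presence of Ro20-1724 for 30 min at RT. HTRF cAMP detection after 1 h; each compound tested at 15 concentrations, triplicate.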

The nature of assay [7]: qHTS assay to identify small molecule agonists of the estrogen receptor alpha (ER-alpha) signaling pathway in the presence of an antagonist - cell viability counter screen (AID 1259386). Also: nearly all actives have a fitted effect of over 30% in size. Also: potency is read from the fitted curve at half-maximal effect. In short, it runs like this:
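Compounds tested at 15 concentrations for 22 h at 37C alongside 10.0nM (final) ICI-182,780 antagonist, in VM7Luc4E2 cells grown in phenol red-free, charcoal-stripped medium. Viability read by CellTiter-Fluor fluorescence after 1 h reagent incubation.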

The target in assay [8] is Progesterone receptor (Homo sapiens) (UniProt P06401). Briefly: qHTS assay to identify small molecule agonists of the progesterone receptor (PR) signaling pathway (AID 1346784; calls by dose curve; also: nearly all actives have a fitted effect of over 30% in size). A digest of the protocol: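 Using charcoal-stripped serum (2%) to limit endogenous steroids, PR-UAS-bla HEK 293T cells received compounds for 16 hr at 37C after 6 hr plating; beta-lactamase FRET fluorescence was recorded following 2 hr substrate loading at room temperature.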

For assay [9] the target is unchanged. The assay can be described thus: qHTS assay to identify small molecule antagonists of the progesterone receptor (PR) signaling pathway (AID 1346795; active = well fitted inhibition curve with a large enough effect in the signal ratio in the repeat runs, not every such curve was filed as active; the % refers to the signal ratio; also: potency is read from the fitted curve at half-maximal effect). In short, it runs like this:
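Inhibition of R5020-induced (1 nM final) beta-lactamase reporter signal in PR-UAS-bla HEK293T cells was scored by FRET fluorescence after overnight (16 hr) compound treatment.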

Molecules are shown by their SMILES. Values without a mark were called inactive. Results filed as inconclusive are left out. The source made the active and inactive calls. Unless noted, calls follow the shape of the dose curve; as a rule, active = well fitted curve in the direction sought with a large enough effect in the repeat runs; inconclusive = weak or mixed curves; inactive = no such curve, though single readings can be large; an effect the other way counts as inactive or inconclusive.

Chain of Thyrotropin receptor (Homo sapiens) (P16473 whole entry, looked up): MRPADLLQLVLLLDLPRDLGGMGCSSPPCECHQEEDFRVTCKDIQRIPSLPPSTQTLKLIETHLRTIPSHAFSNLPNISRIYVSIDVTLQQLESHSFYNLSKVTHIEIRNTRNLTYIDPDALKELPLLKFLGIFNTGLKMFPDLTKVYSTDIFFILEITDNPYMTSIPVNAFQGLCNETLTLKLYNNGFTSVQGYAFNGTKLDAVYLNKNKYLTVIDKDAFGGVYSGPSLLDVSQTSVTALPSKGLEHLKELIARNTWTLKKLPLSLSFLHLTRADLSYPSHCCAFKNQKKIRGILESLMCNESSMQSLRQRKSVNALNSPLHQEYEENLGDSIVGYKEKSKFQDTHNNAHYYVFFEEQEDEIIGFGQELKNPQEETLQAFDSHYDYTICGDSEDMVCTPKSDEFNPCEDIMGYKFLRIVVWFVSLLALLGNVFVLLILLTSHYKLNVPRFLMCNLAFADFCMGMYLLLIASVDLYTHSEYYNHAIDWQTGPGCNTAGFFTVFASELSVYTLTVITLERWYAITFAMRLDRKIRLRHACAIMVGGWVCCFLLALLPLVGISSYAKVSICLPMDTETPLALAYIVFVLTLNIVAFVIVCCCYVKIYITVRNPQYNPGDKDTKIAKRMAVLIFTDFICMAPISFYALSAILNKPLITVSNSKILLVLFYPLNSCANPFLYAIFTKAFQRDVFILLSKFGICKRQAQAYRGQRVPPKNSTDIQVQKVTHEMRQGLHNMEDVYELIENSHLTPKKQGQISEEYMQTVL
Chain of Progesterone receptor (Homo sapiens) (P06401 whole entry, looked up): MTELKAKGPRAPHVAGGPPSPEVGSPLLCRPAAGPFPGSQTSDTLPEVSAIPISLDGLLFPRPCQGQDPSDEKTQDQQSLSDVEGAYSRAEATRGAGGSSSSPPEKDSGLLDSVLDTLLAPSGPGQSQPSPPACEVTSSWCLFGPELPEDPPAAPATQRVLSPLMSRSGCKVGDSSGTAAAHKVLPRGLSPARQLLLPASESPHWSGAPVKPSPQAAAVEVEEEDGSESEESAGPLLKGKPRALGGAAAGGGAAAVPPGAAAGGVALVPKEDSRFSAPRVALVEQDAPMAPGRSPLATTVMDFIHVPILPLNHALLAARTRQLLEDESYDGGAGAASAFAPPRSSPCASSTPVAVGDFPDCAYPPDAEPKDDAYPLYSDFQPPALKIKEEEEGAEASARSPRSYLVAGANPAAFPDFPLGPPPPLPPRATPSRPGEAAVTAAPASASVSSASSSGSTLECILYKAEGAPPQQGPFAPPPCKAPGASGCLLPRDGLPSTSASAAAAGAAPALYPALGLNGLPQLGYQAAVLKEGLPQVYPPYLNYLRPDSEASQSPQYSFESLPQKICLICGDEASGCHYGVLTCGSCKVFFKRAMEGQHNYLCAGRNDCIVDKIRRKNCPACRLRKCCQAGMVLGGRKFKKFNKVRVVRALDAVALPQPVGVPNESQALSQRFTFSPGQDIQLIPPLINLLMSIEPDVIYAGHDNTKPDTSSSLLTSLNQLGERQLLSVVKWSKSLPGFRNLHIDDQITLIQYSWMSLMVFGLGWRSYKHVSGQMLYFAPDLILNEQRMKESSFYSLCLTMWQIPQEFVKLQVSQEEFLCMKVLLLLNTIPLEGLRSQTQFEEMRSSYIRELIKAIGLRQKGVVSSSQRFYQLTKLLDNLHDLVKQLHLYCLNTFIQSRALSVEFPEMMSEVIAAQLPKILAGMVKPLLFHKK
Chain of Estrogen receptor (Homo sapiens) (P03372 whole entry, looked up): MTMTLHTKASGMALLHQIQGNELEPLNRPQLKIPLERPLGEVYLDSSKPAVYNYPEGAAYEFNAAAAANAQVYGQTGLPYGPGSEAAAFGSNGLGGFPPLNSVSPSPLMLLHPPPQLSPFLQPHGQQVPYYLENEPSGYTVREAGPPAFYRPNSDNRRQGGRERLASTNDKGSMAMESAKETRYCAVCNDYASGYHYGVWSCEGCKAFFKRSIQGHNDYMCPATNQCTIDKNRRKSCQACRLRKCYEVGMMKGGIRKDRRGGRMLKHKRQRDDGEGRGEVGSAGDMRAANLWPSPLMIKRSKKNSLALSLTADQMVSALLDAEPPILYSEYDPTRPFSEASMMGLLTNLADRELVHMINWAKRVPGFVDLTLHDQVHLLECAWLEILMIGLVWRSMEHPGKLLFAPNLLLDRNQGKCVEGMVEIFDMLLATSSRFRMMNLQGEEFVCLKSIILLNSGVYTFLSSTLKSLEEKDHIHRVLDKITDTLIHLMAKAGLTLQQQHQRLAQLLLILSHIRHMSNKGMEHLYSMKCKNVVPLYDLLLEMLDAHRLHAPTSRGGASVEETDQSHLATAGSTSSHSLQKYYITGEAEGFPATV

Regarding `CCC(O)CO` (stereo unspecified), the Potency result in assay [1], in assay [2], in assay [3], in [4], in [5] and in [6] was “inactive” in each case. Further, the Potency entry in assay [7] and in assay [9] was “inactive” in each case. Moreover, the result in assay [8] was inactive.
On to `Nc1ccc(F)c([N+](=O)[O-])c1`, for which the Potency entry in assay [1], in [2], in assay [3], in assay [4], in assay [5] and in assay [6] was “inactive” throughout. Besides, the Potency result in assay [7] and in assay [9] was “inactive” in each case. Besides, in assay [8], the molecule was classed as inactive.
`C=CC(=O)O[C@H]1C[C@@H]2CC[C@@]1(C)C2(C)C`: the Potency entry in assay [1], in [2], in assay [3], in assay [4], in [7] and in [9] was “inactive” in each case. Also, the molecule was called inactive in [8].
On to `CCOC(=O)[C@H](C)O`, for which the Potency entry in assay [1], in [2], in [3], in [4], in assay [7] and in assay [9] was “inactive” in each case. For the same molecule, the molecule was classed as inactive in assay [8].
On to `O=C1OC(=O)c2cc(-c3ccc4c(c3)C(=O)OC4=O)ccc21`, for which the Potency entry in assay [1], in [2], in assay [3], in assay [4], in assay [5] and in assay [6] was “inactive” in each case. Also, the Potency result in assay [7] and in assay [9] was “inactive” each time. For the same molecule, the result in assay [8] was inactive.
On to `Brc1cc(Br)cc(Br)c1`, for which the Potency result in [1], in [2], in [3], in assay [4], in assay [5] and in assay [6] was “inactive” in each case. Also, the Potency entry in [7] and in assay [9] was “inactive” in each case. Besides, the outcome in assay [8] was inactive.
For the molecule `CC(C)(C)c1cc(CCC(=O)OCCSCCOC(=O)CCc2cc(C(C)(C)C)c(O)c(C(C)(C)C)c2)cc(C(C)(C)C)c1O`, the Potency entry in [1], in assay [2], in assay [3], in [4], in assay [5] and in assay [6] was “inactive” each time. The Potency result in [7] and in assay [9] was “inactive” each time. For the same molecule, in [8], the outcome was inactive.
Take `CC1(C)[C@H]2CC[C@]1(C)C(=O)C2`: the Potency entry in [1], in assay [2], in assay [3], in assay [4], in assay [5] and in [6] was “inactive” in each case. Further, the Potency entry in [7] is “inactive”. Besides, in assay [8], the molecule was called inactive.
Turning to `Cc1ccc(C=O)cc1`, the Potency entry in assay [1], in assay [2], in assay [3], in [4], in [5] and in [6] was “inactive” throughout. Also, the Potency entry in assay [7] and in assay [9] was “inactive” throughout. Besides, in assay [8], the call was inactive.
As for `Cc1ccc(S(=O)(=O)C(I)I)cc1`, the Potency was 68.6 µM (active) in [1]; 21.7 µM (active) in [2]; 30.6 µM (active) in assay [3]; 9.69 µM (active) in [5]; 68.6 µM (active) in [6]; 68.6 µM (active) in assay [7]. In assay [4], the Potency result is “inactive”.
As to `CC(O)(c1ccc(Cl)cc1)c1ccc(Cl)cc1`, the Potency entry in [1], in assay [2], in assay [3], in [4], in assay [5] and in assay [6] was “inactive” in each case. Further, the Potency result in [7] was “inactive”. Moreover, the outcome in [8] was inactive.
`C=C(C)CCO`: the Potency result in [1], in [2], in assay [3], in assay [4], in assay [5] and in assay [6] was “inactive” each time. Besides, the Potency entry in assay [7] and in assay [9] was “inactive” in each case. In addition, the outcome in [8] was inactive.
Consider `Cc1cc(Br)ccc1NC(=O)CCl`, for which the Potency is 54.5 µM (active) in [1], 30.6 µM (active) in assay [2] and 30.6 µM (active) in [3]. Moreover, the Potency result in [4], in assay [5] and in [6] was “inactive” in each case. Also, the molecule was called inactive in assay [8].
Regarding `[Cl][Eu]([Cl])[Cl]`, the Potency entry in assay [1], in [2], in assay [3], in assay [4] and in [7] was “inactive” each time. Also, the result in [8] was inactive.
Take `O=C(Cl)c1ccc(Cl)cc1Cl`: the Potency result in [1], in assay [2], in assay [3], in assay [4], in assay [7] and in assay [9] was “inactive” in each case. The result in [8] was inactive.
`Clc1cccc(Cl)n1`: the Potency entry in [1], in [2], in assay [3], in assay [4] and in assay [7] was “inactive” throughout. The molecule was called inactive in [8].
In the case of `C=C1CC[C@H]2O[C@]2(C)CC[C@@H]2[C@@H]1CC2(C)C`, the Potency result in assay [1], in assay [2], in assay [3], in assay [4], in assay [5] and in assay [6] was “inactive” in each case. The Potency result in assay [7] and in assay [9] was “inactive” in each case. Besides, the call in assay [8] was inactive.
As for `CC(=O)CC(N)=O`, the Potency result in assay [1], in assay [2], in assay [3], in [4], in assay [7] and in assay [9] was “inactive” each time. For the same molecule, the outcome in assay [8] was inactive.
Turning to `Cc1cc(C)c(O)c(C(C)(C)C)c1`, the Potency result in assay [1], in assay [2], in assay [3], in assay [4], in [5] and in assay [6] was “inactive” throughout. Also, the Potency entry in assay [7] and in assay [9] was “inactive” each time. Besides, the result in assay [8] was inactive.
Turning to `N#Cc1ccc(C/C(=N/NC(=O)Nc2ccc(OC(F)(F)F)cc2)c2cccc(C(F)(F)F)c2)cc1`, the Potency entry in [1], in assay [2], in [3], in [4], in assay [5] and in [6] was “inactive” throughout. Further, the Potency result in assay [7] is “inactive”. Moreover, the call in assay [8] was inactive. In addition, the Potency in [9] was 27.3 µM (active).
`NC(=O)C1CO1` (stereo unspecified): the Potency entry in assay [1], in assay [2], in [3], in assay [4], in [5] and in [6] was “inactive” throughout. Besides, the Potency result in [7] and in [9] was “inactive” each time. Besides, in assay [8], the call was inactive.
On to `CN1CCN(CCCN2c3ccccc3Sc3ccc(Cl)cc32)CC1`, for which the Potency entry in assay [1], in [4], in assay [5] and in [7] was “inactive” in each case. The Potency in assay [2] is 21.1 µM (active); in assay [3], 13.3 µM (active); in [6] it was 26.6 µM (active). In addition, the molecule was classed as inactive in assay [8].
For `CN1CCN(c2ccccc2/C=C2\SCCN(c3ccc(Cl)c(Cl)c3)C2=O)CC1`, the Potency in assay [1] is 48.6 µM (active); in [2], 30.6 µM (active); in assay [3] it was 61.1 µM (active); in assay [7], 68.6 µM (active). The Potency entry in assay [4] and in assay [5] was “inactive” each time.
As for `CC(c1cc(C(C)(C)C)cc(C(C)(C)C)c1O)c1cc(C(C)(C)C)cc(C(C)(C)C)c1O`, the Potency entry in assay [1], in assay [2], in assay [3], in assay [4], in [5] and in assay [6] was “inactive” each time. Further, the Potency result in assay [7] and in assay [9] was “inactive” throughout. The call in [8] was inactive.
With `COc1cc(OC)nc(NC(=O)NS(=O)(=O)Nc2ccccc2C(=O)N(C)C)n1`, the Potency entry in [1], in assay [2], in [3], in assay [4], in [5] and in assay [6] was “inactive” in each case. Further, the Potency entry in assay [7] and in [9] was “inactive” in each case. Further, the outcome in assay [8] was inactive.
